Test results taken from PubChem BioAssay (EPA / NIEHS).
Values joined by “and” are separate entries in the source; they are usually repeats but may differ in a detail not shown here. Equal entries are not always repeated. Active and inactive are the calls of the source. How the source made its calls: active means hit-call score of the fitted dose curve at least 0.9, where 1 is the maximum; inactive means score below 0.9.

What follows are compounds tested against Cytochrome P450 2C18 (Homo sapiens) (UniProt P33260) (assay: NVS_ADME_hCYP2C18: NovaScreen (NVS) CYP450-related Enzyme Activity (ADME) Assay for human CYP2C18 (AID 2283103)).
Cytochrome P450 2C18 (Homo sapiens), sequence (P33260 whole entry, looked up): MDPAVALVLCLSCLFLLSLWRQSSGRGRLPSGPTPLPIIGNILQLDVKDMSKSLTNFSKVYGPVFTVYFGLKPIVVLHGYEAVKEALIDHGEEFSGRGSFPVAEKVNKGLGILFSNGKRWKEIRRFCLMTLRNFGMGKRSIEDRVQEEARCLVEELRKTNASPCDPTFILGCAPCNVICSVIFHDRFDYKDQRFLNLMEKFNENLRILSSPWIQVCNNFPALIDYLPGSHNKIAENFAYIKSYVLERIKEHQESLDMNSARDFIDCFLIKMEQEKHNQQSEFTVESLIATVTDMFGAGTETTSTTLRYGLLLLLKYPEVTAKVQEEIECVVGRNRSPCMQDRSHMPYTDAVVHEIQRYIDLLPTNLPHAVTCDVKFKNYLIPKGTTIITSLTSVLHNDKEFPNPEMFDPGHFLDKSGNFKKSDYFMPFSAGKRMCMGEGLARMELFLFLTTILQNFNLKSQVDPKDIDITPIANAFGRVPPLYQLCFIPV
Experimental: NVS_ADME_hCYP2C18 is a biochemical, single-readout assay that uses extracted gene-proteins in a cell-free assay. Measurements were taken 0.5 hour after chemical dosing in a 96-well plate.NVS_ADME_hCYP2C18 is one of one assay component(s) measured or calculated from the NVS_ADME_hCYP2C18 assay. It is designed to make measurements of enzyme activity, a form of enzyme reporter, as detected with fluorescence intensity signals by Fluorescence technology.Data from the assay component NVS_ADME_hCYP2C18 was analyzed into 1 assay endpoint. This assay endpoint, NVS_ADME_hCYP2C18, was analyzed in the positive analysis fitting direction relative to Acetonitrile as the negative control and baseline of activity. Using a type of enzyme reporter, loss-of-signal activity can be used to understand changes in the enzymatic activity as they relate to the gene CYP2C18. Furthermore, this assay endpoint can be referred to as a primary readout, because this assay has produced multiple assay endpoints where this one serves a enzymatic activity function. To generalize the intended target to other relatable targets, this assay endpoint is annotated to the cyp intended target family, where the subfamily is xenobiotic metabolism.
Binding assays used specific radioligands (tritiated, iodinated) with non-radioactive competitive displacement ligands in agonist or antagonist protocols (as indicated) and various reference compounds and inhibitors to titrate specific binding to receptors and transporters. Most enzyme assays (CYPs, kinases, phosphatases, proteases, HDACs) used recombinant protein and specific substrates (fluorescence mostly, some colorimetric and radioactive) and inhibitors, followed by a biochemical separation of substrate and product. All assays for the biochemical HTS were initially run in duplicate at a single concentration (10 uM for CYP450 assays and 25 uM for all others). Assay-chemical combinations meeting a pre-defined threshold (e.g., 30% inhibition and other criteria defined below) were then run in singleton concentration-response format with maximum concentration of 20 uM for CYPs and 50 uM for all others. Each assay was run with positive and negative controls, and concurrent controls on every plate. The follow-up (secondary) screen tested active chemical-pairs in concentration series, as well as a few additional assays not tested in the primary screen, some selected negative inactives, and several cases re-run in the concentration series for confirmatory purposes.
With `CCCN(CCC)c1c([N+](=O)[O-])cc(S(N)(=O)=O)cc1[N+](=O)[O-]` the AC50 was 2.71 µM (active). In the case of `CCOC(=O)C(Cl)Cc1cc(-n2nc(C)n(C(F)F)c2=O)c(F)cc1Cl` (stereo not drawn), the outcome is reported as “inactive”. For `CCCCNC(=O)OCC#CI`, the AC50 was 2.41 µM (active) and 4.8 µM (active). For `CCCCC(CC)COC(=O)c1ccccc1C(=O)OCC(CC)CCCC` (stereo not drawn), the outcome was “inactive”. `COP(=S)(OC)Oc1nc(Cl)c(Cl)cc1Cl` was tested, and the outcome was “inactive”. In the case of `CNC(=S)S`, the outcome is reported as “inactive”. With `CO/C=C(/C(=O)OC)c1ccccc1Oc1cc(Oc2ccccc2C#N)ncn1` the AC50 was 5.5 µM (active). In the case of `N#CC(CCc1ccc(Cl)cc1)(Cn1cncn1)c1ccccc1` (stereo not drawn), the AC50 is reported as 0.428 µM (active). `Cc1ccc(-c2c(Cl)nc(C#N)n2S(=O)(=O)N(C)C)cc1` was tested, and the AC50 was 10 µM (active). For `CC1COC(Cn2cncn2)(c2ccc(Oc3ccc(Cl)cc3)cc2Cl)O1` (stereo not drawn), the AC50 was 1.07 µM (active). For `COC(=O)N(OC)c1ccccc1COc1ccn(-c2ccc(Cl)cc2)n1`, the AC50 was 0.784 µM (active). In the case of `C#CCOS(=O)OC1CCCCC1Oc1ccc(C(C)(C)C)cc1` (stereo not drawn), the AC50 is reported as 10 µM (active). For `CCOC(=O)CC(SP(=S)(OC)OC)C(=O)OCC` (stereo not drawn), the AC50 was 0.459 µM (active). For `COc1ccc(C(c2ccc(OC)cc2)C(Cl)(Cl)Cl)cc1`, the AC50 was 4.6 µM (active). In the case of `CCCC1COC(Cn2cncn2)(c2ccc(Cl)cc2Cl)O1` (stereo not drawn), the AC50 is reported as 2.15 µM (active). In the case of `CCOP(=S)(OCC)SCn1c(=O)oc2cc(Cl)ccc21`, the AC50 is reported as 1.46 µM (active). In the case of `CN(C)C(=S)SSC(=S)N(C)C`, the AC50 is reported as 2.26 µM (active). For `OC(c1ccc(Cl)cc1)(c1cncnc1)c1ccccc1Cl` (stereo not drawn), the AC50 was 6.02 µM (active).
